PMC5540273 (PLoS ONE, 2017)

Columns and labels:
Settings in all cases: concentration: 1 μM, replicates: in singlicate; n = 1
MYLK = system: MYLK
MYO3A = system: MYO3A
MYO3B = system: MYO3B
NDR1 = system: T1, NDR1
T1 construct: gene STK38

NDR2 = system: NDR2
NEK10 = system: NEK10
NEK11 = system: NEK11
NEK1 = system: NEK1
NEK2 = system: NEK2
NEK3 = system: NEK3
NEK4 = system: NEK4
NEK5 = system: NEK5
NEK6 = system: NEK6
NEK7 = system: NEK7
NEK9 = system: NEK9
NIK = system: T2, NIK
T2 construct: gene MAP3K14

NIM1 = system: T3, NIM1
T3 construct: gene MGC42105

NLK = system: NLK
OSR1 = system: T4, OSR1
T4 construct: gene OXSR1

PAK1 = system: PAK1
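Note: KINOMEscan kinase panel screen.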

Compound | %Inh (MYLK) | %Inh (MYO3A) | %Inh (MYO3B) | %Inh (NDR1) | %Inh (NDR2) | %Inh (NEK10) | %Inh (NEK11) | %Inh (NEK1) | %Inh (NEK2) | %Inh (NEK3) | %Inh (NEK4) | %Inh (NEK5) | %Inh (NEK6) | %Inh (NEK7) | %Inh (NEK9) | %Inh (NIK) | %Inh (NIM1) | %Inh (NLK) | %Inh (OSR1) | %Inh (PAK1)
Nc1nccc2scc(-c3ccc4c(c3)CCN4C(=O)Cc3ccccc3)c12 [GSK2576924] | 4% | 11% | 5% | 27% | 3% | 9% | 0% | 0% | 4% | 10% | 0% | 14% | 0% | 0% | 18% | 23% | 8% | 0% | 7% | 18%
Cn1c(=O)c(F)c(Nc2ccc(I)cc2F)c2c(=O)n(OC[C@H](O)CO)cnc21 | 22% | 0% | 28% | 7% | 3% | 0% | 0% | 0% | 14% | 35% | 0% | 4% | 30% | 0% | 0% | 0% | 0% | 0% | 0% | 0%
COc1cccc(C2=C(Nc3cccc(C(=O)O)c3)C(=O)NC2=O)c1 [SB-390770] | 0% | 0% | 8% | 0% | 0% | 40% | 36% | 0% | 0% | 0% | 0% | 14% | 1% | 0% | 9% | 0% | 0% | 8% | 16% | 0%
Nc1nc(-c2ccccc2F)c(-c2ccnc3ccccc23)s1 [GW560459] | 11% | 20% | 0% | 16% | 0% | 3% | 0% | 7% | 0% | 1% | 0% | 0% | 0% | 8% | 53% | 17% | 22% | 27% | 4% | 18%
O=C(Nc1n[nH]c2cc(-c3ccccc3F)ccc12)C1CC1 [SB-733371] | 0% | 22% | 0% | 37% | 2% | 0% | 12% | 0% | 0% | 16% | 0% | 0% | 0% | 11% | 0% | 0% | 0% | 15% | 0% | 0%
CCC(=O)c1c(-c2ccccc2)c2cc(Cl)ccc2c(=O)n1Cc1cc(S(C)(=O)=O)n(CC(N)=O)n1 | 0% | 0% | 0% | 32% | 0% | 0% | 0% | 0% | 0% | 32% | 0% | 0% | 0% | 0% | 0% | 0% | 14% | 0% | 0% | 32%
COc1cc2nccc(Nc3cccc(Oc4ccccc4)c3)c2cc1OC.Cl [GW284543] | 0% | 0% | 36% | 8% | 0% | 0% | 19% | 0% | 0% | 0% | 3% | 0% | 0% | 11% | 27% | 37% | 19% | 24% | 4% | 0%
O=C(Nc1n[nH]c2nc(-c3ccccc3)c(Cl)cc12)C1CC1 [SB-734909] | 37% | 0% | 12% | 8% | 0% | 0% | 11% | 0% | 0% | 33% | 23% | 11% | 0% | 0% | 2% | 13% | 6% | 11% | 0% | 0%
CCc1ccc(-c2ccc3c(c2)-c2nn(C)cc2S(=O)(=O)N3C)cc1 | 3% | 96.5% | 0% | 19% | 0% | 0% | 0% | 0% | 0% | 36% | 0% | 0% | 0% | 0% | 0% | 0% | 0% | 0% | 0% | 0%
CCn1c(-c2nonc2N)nc2ccccc21 [SB-693162/GW549034] | 48% | 0% | 18% | 37% | 23% | 12% | 25% | 0% | 0% | 0% | 11% | 18% | 17% | 12% | 0% | 24% | 2% | 0% | 24% | 0%
Cc1cccc(-c2cc(-c3c[nH]nc3-c3ccccn3)ccn2)c1 [GW679395] | 32% | 7% | 0% | 15% | 0% | 24% | 0% | 0% | 0% | 3% | 0% | 7% | 0% | 0% | 0% | 19% | 6% | 32% | 0% | 24%
COc1ccc(-c2cc3c(C)nc(N)nc3n([C@H]3CC[C@H](O)CC3)c2=O)cn1 | 98.8% | 0% | 0% | 0% | 0% | 0% | 0% | 0% | 0% | 16% | 0% | 0% | 0% | 0% | 0% | 2% | 0% | 13% | 0% | 7%
CCc1nc(-c2cccc(C)c2)c(-c2ccncc2)s1 | 12% | 4% | 15% | 40% | 0% | 3% | 0% | 0% | 0% | 28% | 0% | 0% | 3% | 0% | 0% | 0% | 0% | 81% | 0% | 28%
Cc1ccc(Oc2ccc(Nc3ncnc4cc[nH]c34)cc2C)cn1 | 38% | 9% | 28% | 8% | 0% | 0% | 0% | 0% | 2% | 20% | 3% | 0% | 17% | 10% | 5% | 0% | 58% | 0% | 0% | 37%
Nc1ncnc2c1ncn2-c1cccc2ccccc12 [SKF-97184] | 0% | 0% | 27% | 29% | 4% | 0% | 27% | 11% | 0% | 31% | 0% | 0% | 0% | 0% | 0% | 2% | 13% | 0% | 0% | 3%
O=C(NCCNc1ccnc(Nc2ccc(F)cc2)n1)Nc1ccc2c(c1)OCO2 [GSK1379882] | 23% | 32% | 0% | 10% | 20% | 0% | 7% | 0% | 7% | 16% | 0% | 15% | 0% | 0% | 12% | 22% | 18% | 0% | 0% | 0%

Compound | %Inh (MYLK) | %Inh (MYO3A) | %Inh (MYO3B) | %Inh (NDR1) | %Inh (NDR2) | %Inh (NEK10) | %Inh (NEK11) | %Inh (NEK1) | %Inh (NEK2) | %Inh (NEK3) | %Inh (NEK4) | %Inh (NEK5) | %Inh (NEK6) | %Inh (NEK7) | %Inh (NEK9) | %Inh (NIK) | %Inh (NIM1) | %Inh (NLK) | %Inh (OSR1) | %Inh (PAK1)
OCCCNc1nccc(-c2c(-c3cccc(C(F)(F)F)c3)nn3cc(C(F)(F)F)ccc23)n1 [GW630813] | 10% | 43% | 0% | 9% | 18% | 0% | 5% | 0% | 0% | 0% | 0% | 5% | 0% | 0% | 1% | 0% | 0% | 92.7% | 0% | 0%
COc1ccc(-c2coc3ccc(-c4nnc(SCc5cccc(C#N)c5)o4)cc23)cc1 | 6% | 20% | 49% | 7% | 0% | 0% | 0% | 0% | 5% | 7% | 3% | 0% | 16% | 0% | 0% | 2% | 5% | 0% | 0% | 18%
COc1ccc(CNC(=O)NC2CCN(c3ccnc(Nc4ccc(F)cc4)n3)C2)cc1 (centres unmarked) [GSK1379706] | 9% | 42% | 0% | 28% | 50% | 25% | 43% | 17% | 16% | 13% | 0% | 35% | 21% | 0% | 0% | 26% | 0% | 37% | 0% | 0%
COC(=O)c1c(-c2ccccc2)c2cc(Br)ccc2c(=O)n1Cc1ccc(S(C)(=O)=O)cc1 | 20% | 26% | 0% | 7% | 19% | 0% | 0% | 0% | 10% | 21% | 17% | 0% | 20% | 3% | 6% | 0% | 15% | 0% | 4% | 24%
COc1cc2ncn(-c3cc(OCc4ccc(S(C)(=O)=O)cc4)c(C(N)=O)s3)c2cc1OC [GW869979] | 46% | 0% | 0% | 25% | 4% | 29% | 14% | 0% | 0% | 14% | 14% | 20% | 1% | 0% | 0% | 7% | 45% | 4% | 25% | 0%
Nc1nc(N)c2nc(-c3ccccc3)[nH]c2n1 [SKF-12778] | 0% | 0% | 19% | 33% | 0% | 58% | 13% | 0% | 0% | 0% | 8% | 10% | 5% | 9% | 6% | 0% | 0% | 2% | 22% | 0%
CN(C)c1cc(-c2ccc3c(N)n[nH]c3c2)nc(N)n1 [GSK2219329] | 0% | 11% | 0% | 17% | 0% | 0% | 0% | 0% | 0% | 0% | 0% | 2% | 0% | 0% | 0% | 0% | 21% | 1% | 0% | 9%
C[C@@H]1CC[C@H](C(=O)NC2CCCCC2)CN1c1cc(-c2ccc3c(N)n[nH]c3c2)nc(N)n1 [GSK2291363] | 52% | 36% | 0% | 14% | 7% | 29% | 0% | 10% | 0% | 12% | 18% | 22% | 26% | 0% | 25% | 32% | 14% | 7% | 17% | 15%
Cc1nc(N(C)[C@H]2CN(C(=O)CC#N)CC[C@H]2C)c2cc[nH]c2n1 | 10% | 0% | 9% | 0% | 13% | 0% | 0% | 0% | 0% | 3% | 4% | 11% | 7% | 0% | 0% | 0% | 0% | 7% | 0% | 0%
COC(=O)c1c(-c2ccccc2)c2cc(C)ccc2c(=O)n1Cc1ccccc1 | 0% | 0% | 0% | 0% | 0% | 0% | 0% | 0% | 0% | 24% | 0% | 0% | 0% | 0% | 0% | 100% | 0% | 0% | 0% | 24%
CCS(=O)c1ccc(-c2coc3ccc(-c4nnc(C)o4)cc23)cc1 (centres unmarked) | 0% | 0% | 3% | 0% | 0% | 5% | 0% | 0% | 0% | 1% | 0% | 0% | 0% | 0% | 0% | 0% | 11% | 0% | 0% | 0%
CCCNC(=O)Nc1ccc(Oc2ncnc3ccn(C)c23)cc1 | 0% | 0% | 40% | 3% | 0% | 0% | 0% | 0% | 0% | 33% | 0% | 0% | 13% | 0% | 11% | 0% | 0% | 0% | 17% | 17%
COC(=O)c1c(-c2ccccc2)c2cc(Br)ccc2c(=O)n1Cc1ccc(NC(=O)CCC(=O)O)cc1 | 29% | 100% | 0% | 0% | 0% | 0% | 0% | 0% | 0% | 13% | 1% | 0% | 7% | 18% | 11% | 0% | 2% | 0% | 14% | 15%
FC(F)(F)c1ccc(-c2ncn(CCCN3CCOCC3)c2-c2ccncc2)cc1 [SB-217780] | 4% | 0% | 0% | 3% | 0% | 4% | 0% | 0% | 0% | 9% | 0% | 9% | 0% | 10% | 33% | 0% | 26% | 35% | 5% | 20%
CCC(=O)c1c(-c2ccccc2)c2cc(Cl)ccc2c(=O)n1Cc1cc(S(C)(=O)=O)n(CCC(C)(C)O)n1 | 5% | 0% | 0% | 2% | 1% | 0% | 0% | 0% | 4% | 0% | 0% | 17% | 14% | 1% | 0% | 0% | 0% | 0% | 0% | 20%
